# Measured values: PubChem BioAssay
# Activity calls are given as the source filed them.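 Rule for the calls, unless noted: active = inhibition of the reporter signal at or above 50%; inactive = inhibition below 50%.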
# Legend:
# [1] = inhibitors of TNFa-induced NFkB p65 translocation, primary screen, imaging, HUVEC, MLSMR starter and 10KST1 sets (AID 438;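 active = inhibition above 20% together with a positive visual image hit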;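 note: compound added about 3h40 before a 20 min TNFalpha stimulation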;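 for inhibition: signal is the nuclear over cytoplasmic p65 intensity ratio per well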); settings: HUVEC TNFa-induced p65 nuclear translocation; cell count: measured here: nuclei count (cytotoxicity indicator), at 2.08 µM; inhibition: at 2 µM, stronger effect = higher value, 0% TNFa-plus-vehicle, 100% no-TNFa wells
# [2] = inhibitors of mutant huntingtin aggregation, primary screen, imaging, exon1htt(103Q)mCFP cells, high-content imaging (AID 483;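 active = visual image review flags a hit and inhibition of aggregation exceeds 20%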;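 note: compound exposure lasted 3 days before fixation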;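 for nuclei count: percent of the per-plate median nuclei count of sample wells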); settings: exon1htt(103Q)mCFP cell line, aggregate imaging, at 2 µM; inhibition of aggregation: stronger effect = higher value; nuclei count: measured here: cell count, toxicity
# [3] = inhibitors of E-selectin induction by TNFa, primary screen, imaging, HUVEC, immunofluorescence, MLSMR starter and 10KST1 sets (AID 487;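 active = visually confirmed hit in the image check and inhibition above 20%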;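 for inhibition: signal is fraction of cell area covered by stained E-selectin grains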;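 for nuclei count: 100% = median nuclei count of all wells on the same plate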); settings: HUVEC TNFalpha-induced E-selectin immunofluorescence imaging, at 2 µM; inhibition: stronger effect = higher value; nuclei count: measured here: cell number, toxicity
# [4] = molecular target: Voltage-gated potassium channel subunit beta-2 (Rattus norvegicus) (UniProt P62483); test: KvBeta enzyme negative modulators, primary screen, biochemical, NADPH fluorescence (AID 622;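 active = fluorescence slope higher than the sample average by over 3 SD, cut at about -0.22 in these data, passing the limit was not always enough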;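 note: slope of raw intensity against log time taken from 70 to 1610 s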); settings: recombinant KvBeta, 4-cyanobenzaldehyde reduction, at 10 µM, stronger effect = higher value
# Sequence of Voltage-gated potassium channel subunit beta-2 (Rattus norvegicus) (P62483 whole entry, looked up): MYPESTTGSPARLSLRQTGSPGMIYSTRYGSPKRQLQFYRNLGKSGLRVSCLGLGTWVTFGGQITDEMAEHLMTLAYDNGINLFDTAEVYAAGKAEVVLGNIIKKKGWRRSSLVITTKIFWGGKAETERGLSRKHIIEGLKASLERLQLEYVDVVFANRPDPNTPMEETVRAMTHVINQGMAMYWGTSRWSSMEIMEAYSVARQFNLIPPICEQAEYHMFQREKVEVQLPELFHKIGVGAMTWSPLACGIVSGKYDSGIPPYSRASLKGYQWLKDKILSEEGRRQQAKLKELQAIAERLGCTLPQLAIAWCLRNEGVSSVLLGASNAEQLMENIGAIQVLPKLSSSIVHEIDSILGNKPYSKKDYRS
# [5] = molecular target: Voltage-gated potassium channel subunit beta-2 (Rattus norvegicus) (UniProt P62483); test: KvBeta positive modulators, primary screen, biochemical, NADPH fluorescence (AID 623;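 active = NADPH fluorescence slope more negative than the mean of all samples by about 3 SD, 99.7% confidence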;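 note: fluorescence intensity change per second fitted from 20 to 320 s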); settings: Recombinant KvBeta, NADPH fluorescence decrease slope, 10 min; at 10 µM; stronger effect = lower value
# [6] = molecular target: Alpha-2C adrenergic receptor (Homo sapiens) (UniProt P18825); test: modulators of alpha2C/GIRK thallium flux, primary screen, cell-based, HEK293 alpha2C/GIRK1/2 (AID 624;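 active = fluorescence slope after compound addition differing from the mean of all screened samples at 99.7% confidence, in either direction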;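 note: slope of fluorescence ratio to pre-addition baseline per second over 15 to 24 s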); settings: thallium flux BTC fluorescence, at 10 µM, actives lie on both sides
# Sequence of Alpha-2C adrenergic receptor (Homo sapiens) (P18825 whole entry, looked up): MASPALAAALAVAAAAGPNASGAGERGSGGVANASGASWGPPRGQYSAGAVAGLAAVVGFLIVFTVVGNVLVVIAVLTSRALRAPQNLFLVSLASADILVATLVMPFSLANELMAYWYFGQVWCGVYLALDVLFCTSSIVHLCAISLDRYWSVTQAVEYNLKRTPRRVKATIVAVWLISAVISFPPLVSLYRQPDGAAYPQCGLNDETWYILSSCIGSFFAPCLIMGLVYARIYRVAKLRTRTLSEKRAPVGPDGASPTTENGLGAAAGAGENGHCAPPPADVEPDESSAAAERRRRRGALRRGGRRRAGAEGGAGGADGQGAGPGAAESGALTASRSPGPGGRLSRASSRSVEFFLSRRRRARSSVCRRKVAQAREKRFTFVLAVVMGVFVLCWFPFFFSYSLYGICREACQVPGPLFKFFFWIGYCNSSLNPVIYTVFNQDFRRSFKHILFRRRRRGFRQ
# [7] = inhibitors of Sendai virus-induced IRF3 signaling, primary screen, TLR/RLR signaling modifier project, cell-based, Sendai virus stimulus, luciferase, 10K MLSCN set (AID 602276;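 active = inhibition at or above 50% at 10 µM; inactive = inhibition below 50%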;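 note: firefly luciferase from ISG56 promoter only with Renilla not read in this screen; 0% = Sendai virus plus DMSO and 100% = medium plus DMSO without virus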); settings: HEK293 RL24 IRF3 luciferase reporter, at 10 µM, stronger effect = higher value
# [8] = inhibitors of poly I:C-induced TLR3 signaling, primary screen, cell-based, poly I:C stimulus, luciferase, 10K MLSCN set (AID 602277); settings: HEK293-TLR3 RL24 IRF3 luciferase reporter, at 10 µM, stronger effect = higher value
Compound,cell count [1],inhibition [1],inhibition of aggregation [2],nuclei count [2] [%],inhibition [3],nuclei count [3] [%],fluorescence slope [4],NADPH fluorescence slope [5],slope [6],inhibition [7],inhibition [8]
O=C(CNS(=O)(=O)c1ccccc1)NCc1ccccn1,707,-2.1% (inactive),-10.6% (inactive),106,-25.5% (inactive),113,-0.517 (inactive),-1.9e-05 (inactive),0.00515 (inactive),20.5% (inactive),16.3% (inactive)
O=c1cc(CN2CCN(c3ccc(F)cc3)CC2)nc2sccn12,280,3.4% (inactive),19.5% (inactive),95,-8.5% (inactive),109,-0.477 (inactive),2.3e-05 (inactive),0.00346 (inactive),-6.74% (inactive),0.252% (inactive)
Cc1nn(-c2nc3ccccc3s2)c(C)c1Oc1ccccc1O,591,-9.8% (inactive),-19.1% (inactive),107,-154% (inactive),161,-0.437 (inactive),-2.9e-06 (inactive),0.00527 (inactive),2.14% (inactive),-97.7% (inactive)
Cc1ccccc1-c1nc(CN2CCC(C(=O)N3CCC(C(N)=O)CC3)CC2)c(C)o1,576,6.1% (inactive),1.2% (inactive),87.6,7.6% (inactive),87.8,-0.548 (inactive),-3.8e-05 (inactive),0.00557 (inactive),7.94% (inactive),40.4% (inactive)
CC(C)N(O)C(=O)NC(C)(C)C,496,9.4% (inactive),-1.8% (inactive),106,42.3% (inactive),103,-0.494 (inactive),-2.2e-05 (inactive),0.00463 (inactive),17.4% (inactive),15% (inactive)
O=C(c1cnc2n(c1=O)CCS2)N(C1CCCCC1)C1CCCCC1,649,-6.9% (inactive),6.9% (inactive),97.5,-47.3% (inactive),122,-0.42 (inactive),-4.8e-05 (inactive),0.00465 (inactive),11% (inactive),39.3% (inactive)
CC(=O)c1cccc(NC(=O)CCNS(=O)(=O)c2cccc3nsnc23)c1,439,-3.5% (inactive),-17.6% (inactive),104,-46.7% (inactive),107,-0.539 (inactive),-3e-05 (inactive),0.00543 (inactive),11.2% (inactive),17.2% (inactive)
CCOC(=O)N1CCC(NC(=O)c2ccc3c(c2)N(CC)CCS3)CC1,382,-2.4% (inactive),-22.2% (inactive),70.3,-62.7% (inactive),114,-0.0283 (active),-5.8e-06 (inactive),0.00586 (inactive),12.8% (inactive),34.1% (inactive)
COc1ccc(-n2cnnc2SCCC#N)cc1,520,-3.8% (inactive),-0.2% (inactive),82.5,-115% (inactive),122,-0.549 (inactive),-2.7e-05 (inactive),0.00567 (inactive),6.27% (inactive),12% (inactive)
Cc1ccc(S(=O)(=O)C2(C(=O)N3CCCCCC3)CC2)cc1,439,-0.7% (inactive),-0.7% (inactive),102,-46.5% (inactive),122,-0.611 (inactive),4.7e-05 (inactive),0.00663 (inactive),8.56% (inactive),1.57% (inactive)
CN(Cc1cccs1)CC(O)COCc1ccco1 (stereo not drawn),407,6% (inactive),-40.7% (inactive),116,-28.9% (inactive),113,-0.591 (inactive),-4.7e-05 (inactive),0.00778 (inactive),11.5% (inactive),23.9% (inactive)
Nc1nnc(-c2cn(-c3ccccc3)nc2-c2ccccc2)o1,523,-12.5% (inactive),-7.1% (inactive),90.3,-16.3% (inactive),113,-0.481 (inactive),1.3e-05 (inactive),0.00498 (inactive),-22.2% (inactive),-23.6% (inactive)
Cc1ccccc1-c1nc(CS(=O)(=O)CC(=O)NCc2ccccc2)c(C)o1,642,2.8% (inactive),-36.7% (inactive),75.5,16.5% (inactive),106,-0.532 (inactive),-2.1e-05 (inactive),0.00661 (inactive),9.9% (inactive),24.3% (inactive)
Cc1nc(N2CCN(c3ncccn3)CC2)c2oc3ccccc3c2n1,583,-8.7% (inactive),0.3% (inactive),106,-56.1% (inactive),104,-0.432 (inactive),-1.4e-05 (inactive),0.00731 (inactive),-3.03% (inactive),-57.2% (inactive)
NC(=O)CSc1nnc(-c2cnccn2)n1-c1ccccc1,625,3.8% (inactive),-10.7% (inactive),102,19% (inactive),94.9,-0.501 (inactive),-4.9e-05 (inactive),0.0054 (inactive),20.2% (inactive),20.8% (inactive)
O=C(Nc1ccc(S(=O)(=O)N2CCCCCC2)cc1)c1ccco1,355,1.5% (inactive),12.9% (inactive),105,-32.3% (inactive),126,-0.434 (inactive),-6.7e-05 (inactive),0.00521 (inactive),-8.22% (inactive),-19.4% (inactive)
O=C1C2C3C=CC(C3)C2C(=O)N1Cc1ccccc1 (stereo not drawn),480,-9.2% (inactive),-2.3% (inactive),102,40.2% (inactive),74.3,-0.618 (inactive),-6.1e-05 (inactive),0.00345 (inactive),-1.99% (inactive),-2.25% (inactive)
C=CCOC(=O)C1=C(C)NC(=O)NC1c1cn(-c2ccccc2)nc1-c1cccs1 (stereo not drawn),663,-18.8% (inactive),13.7% (inactive),87.3,-7.6% (inactive),110,-0.332 (inactive),-5.4e-05 (inactive),0.00533 (inactive),14.3% (inactive),14.3% (inactive)
CN1C(=O)C(O)(CC(=O)c2ccccc2O)c2cc(Br)ccc21 (stereo not drawn),608,3.4% (inactive),-2.8% (inactive),63.4,-59.3% (inactive),124,-0.439 (inactive),-6e-05 (inactive),0.00404 (inactive),7.07% (inactive),55.8% (active)
CCC(=O)c1ccc(OC(=O)c2ccc(Br)o2)cc1,354,6.8% (inactive),-19.7% (inactive),99.8,-84.3% (inactive),112,-0.605 (inactive),-3e-05 (inactive),0.00383 (inactive),10.9% (inactive),9.67% (inactive)
CC(=O)Nc1cc(NC(C)=O)cc(C(=O)OCC(=O)N2CC(C)OC(C)C2)c1 (stereo not drawn),492,-3.9% (inactive),22.1% (inactive),104,6.9% (inactive),109,-0.299 (inactive),-4.8e-05 (inactive),0.00487 (inactive),6% (inactive),8.11% (inactive)
COc1ccc(C)cc1NC(=O)c1nc2nc(C)cc(C)n2n1,471,3.8% (inactive),5.2% (inactive),98.1,-23.4% (inactive),124,-0.297 (inactive),1.4e-06 (inactive),0.00674 (inactive),18.5% (inactive),9.03% (inactive)
c1ccc2c(c1)nc(-c1ccncc1)n1nnnc21,517,-8.5% (inactive),8.6% (inactive),104,-111% (inactive),179,-0.359 (inactive),-1.7e-05 (inactive),0.00824 (inactive),7.9% (inactive),0.706% (inactive)
Cc1cc(C)c(NC(=O)CSc2nc3c(c(=O)n2C)SC(C)C3)c(C)c1 (stereo not drawn),700,2.9% (inactive),-5.9% (inactive),102,-22% (inactive),120,-0.565 (inactive),-3.2e-05 (inactive),0.00653 (inactive),-19.3% (inactive),-13.4% (inactive)
CCOc1cc2[nH]c(=S)n(CC3CCCO3)c(=O)c2cc1OCC (stereo not drawn),317,-0.5% (inactive),1% (inactive),104,-51.1% (inactive),115,-0.491 (inactive),4e-05 (inactive),0.00618 (inactive),-8.82% (inactive),15.8% (inactive)
O=C(Nc1ccccc1)c1cccc(N2CCCC2=O)c1,363,-6.9% (inactive),-3.4% (inactive),101,-74.1% (inactive),88,-0.457 (inactive),3.8e-05 (inactive),0.00552 (inactive),-43.5% (inactive),-128% (inactive)
COc1ccccc1N(C)S(=O)(=O)c1ccc(C(=O)NC2=NCCS2)cc1,458,10.9% (inactive),9.8% (inactive),95.4,-38% (inactive),110,-0.598 (inactive),-2.8e-05 (inactive),0.00655 (inactive),2.13% (inactive),12% (inactive)
CC(NS(=O)(=O)c1ccc(OCC(=O)N2CCOCC2)c(Cl)c1)c1ccccc1 (stereo not drawn),338,-6.5% (inactive),0.2% (inactive),104,-51.1% (inactive),76.7,-0.409 (inactive),-3.1e-05 (inactive),0.00508 (inactive),18.7% (inactive),12.4% (inactive)
